Experimental findings from PubChem BioAssay are described below.

Active and inactive are the calls of the source. Cut-off read from the data, not from the text of the source: active = fold change permeability below about 0.7 or above about 1.3; inactive = in between. Residues, ends and D or L forms follow the SMILES beside them. *: point of attachment. Cbz = O=C(OCc1ccccc1)*

A short description of the experiment: compounds altering in vitro BBB leakiness – cell-based, FITC-avidin fluorescence, HTS, primary screen (AID 1963498). Note: test concentration not given here. As to conditions: brain endothelial barrier, actives lie on both sides.
Take `Cc1cccc(Nc2ccccc2C(=O)O)c1`: the fold change permeability was 0.9 (inactive).

Turning to `CC(=O)NNC(=O)N1Cc2ccccc2Oc2ccc(Cl)cc21`, the fold change permeability was 0.7 (active).

As to `Cn1cnc2c1c(=O)[nH]c(=O)n2C`, the fold change permeability is 1.3 (active).

On to `CN[C@H](CC(=O)O)C(=O)O`, for which the fold change permeability is 0.8 (inactive).

`CCCCCCCCCCCC(=O)c1c(O)c(C(=O)CCCCCCCCCCC)c(O)c(C2CC(c3ccc(O)cc3)Oc3cc(O)ccc32)c1O` (stereo not given): the fold change permeability was 1.4 (active).

With `NC(=O)N1c2ccccc2C=Cc2ccccc21`, the fold change permeability is 1.1 (inactive).

On to `NCCCCNCCCN`, for which the fold change permeability was 0.7 (active).

In the case of `C[N+](C)(C)CCOP(=O)(O)OP(=O)([O-])OC[C@H]1O[C@@H](n2ccc(N)nc2=O)C(O)[C@H]1O` (stereo not given in full), the fold change permeability was 1.1 (inactive).

As to `O=C(NCCc1nccs1)c1cnc2c(SSc3cccc4cc(C(=O)NCCc5nccs5)cnc34)cccc2c1`, the fold change permeability was 0.7 (active).

For the molecule `COc1ccccc1N1CCN(CCCCN2C(=O)c3ccccc3C2=O)CC1`, the fold change permeability was 0.9 (inactive).

For the molecule `O=C1Cc2cc(CCN3CCN(c4nsc5ccccc45)CC3)c(Cl)cc2N1`, the fold change permeability is 0.9 (inactive).

Consider `O=c1[nH]c(=O)c2nc3ccccc3nc2[nH]1`, for which the fold change permeability is 1.3 (active).

Take `CC(C)c1cccc(C(C)C)c1N1C(=O)c2ccc(O)cc2C1=O`: the fold change permeability was 1.6 (active).

For `N[C@@H](Cc1c[nH]c2ccccc12)C(=O)O`, the fold change permeability is 1.3 (active).

Take `NCC(O)C1CCCCCCC1` (stereo not given): the fold change permeability is 1 (inactive).

With `COc1cc(C[C@H](C)[C@H](C)Cc2ccc3c(c2)OCO3)ccc1O`, the fold change permeability is 1.7 (active).

Turning to `C=C1C[C@@]23CC[C@H]4[C@@](C)(CCC[C@@]4(C)C(=O)O)[C@@H]2CC[C@]1(O)C3`, the fold change permeability was 0.9 (inactive).

`Nc1ccn([C@H]2CC[C@@H](CO)O2)c(=O)n1`: the fold change permeability is 1 (inactive).

With `CCC(NC(C)C)C(O)c1ccc(O)c(O)c1` (stereo not given), the fold change permeability is 1.9 (active).

As for `CC[C@H](NC(=O)c1c(O)c(-c2ccccc2)nc2ccccc12)c1ccccc1`, the fold change permeability was 1.1 (inactive).

Consider `CC(C)[C@H](NC(=O)OCc1ccccc1)C(=O)N[C@H](C=O)Cc1ccccc1` (Cbz-Val-Phe-aldehyde), for which the fold change permeability is 1.4 (active).

As to `COc1cc([C@@H]2c3cc4c(cc3[C@@H](O[C@@H]3O[C@@H]5CO[C@@H](C)O[C@H]5[C@H](O)[C@H]3O)[C@H]3COC(=O)[C@H]23)OCO4)cc(OC)c1O`, the fold change permeability was 0.9 (inactive).

`CC(=O)OCC1=C(C(=O)O)N2C(=O)[C@@H](NC(=O)Cc3cccs3)[C@H]2SC1`: the fold change permeability was 0.8 (inactive).

For `N[C@@H](COP(=O)(O)O)C(=O)O`, the fold change permeability is 1 (inactive).

For `O=c1n(CCCN2CCN(c3cccc(Cl)c3)CC2)nc2ccccn12`, the fold change permeability is 1.1 (inactive).

In the case of `CN(C)c1ccc(NCc2ccccn2)cc1`, the fold change permeability is 1.5 (active).

For the molecule `Nc1nc2c(c(=O)[nH]1)C[C@@H](CCc1ccc(C(=O)N[C@@H](CCC(=O)O)C(=O)O)cc1)CN2`, the fold change permeability is 0.9 (inactive).

On to `O=C(O)c1cc(=O)c2ccccc2[nH]1`, for which the fold change permeability is 1.6 (active).

Regarding `COc1cccc(OC)c1OCCNCC1COc2ccccc2O1` (stereo not given), the fold change permeability is 1.3 (active).

Turning to `O=c1[nH]c2cc(Cl)ccc2c(O)c1-c1cccc(Oc2ccccc2)c1`, the fold change permeability is 1.4 (active).

`Nc1nc2c(cnn2CCc2ccccc2)c2nc(-c3ccco3)nn12`: the fold change permeability was 0.7 (active).

`NC(Cc1ccc(Cl)cc1)C(=O)O` (stereo not given): the fold change permeability was 0.9 (inactive).

For `Nc1nc2c(ncn2[C@@H]2O[C@H](CO)[C@@H](O)[C@@H]2O)c(=O)[nH]1`, the fold change permeability is 2.1 (active).

In the case of `COc1cc2nc(N3CCN(C(=O)C4COc5ccccc5O4)CC3)nc(N)c2cc1OC` (stereo not given), the fold change permeability is 1.4 (active).

For the molecule `CC(=O)O[C@]1(C(C)=O)CC[C@H]2[C@@H]3C=C(Cl)C4=CC(=O)[C@@H]5C[C@@H]5[C@]4(C)[C@H]3CC[C@@]21C`, the fold change permeability is 1 (inactive).

As to `CC(C(=O)O)c1ccc(C(=O)c2cccs2)cc1` (stereo not given), the fold change permeability was 0.8 (inactive).

As for `CN1CCN(CCCN2c3ccccc3Sc3ccc(C(F)(F)F)cc32)CC1`, the fold change permeability is 1.2 (inactive).

Consider `NC(N)=NCCC[C@H](N)C(=O)O`, for which the fold change permeability is 1.1 (inactive).

As for `O=C(O)CSCC(=O)NC1CCSC1=O` (stereo not given), the fold change permeability is 1.7 (active).

As to `C=C1C[C@@]23CC[C@H]4[C@@](C)(CCC[C@@]4(C)C(=O)O[C@@H]4O[C@H](CO)[C@@H](O)[C@H](O)[C@H]4O)[C@@H]2CC[C@]1(O[C@@H]1O[C@H](CO)[C@@H](O)[C@H](O)[C@H]1O[C@@H]1O[C@H](CO)[C@@H](O)[C@H](O)[C@H]1O)C3`, the fold change permeability is 1.7 (active).
